Source: PubChem BioAssay (NCI)
About 83,000 compounds went through this panel and 20% of them were active in at least one assay; those are over-represented in the sample as a whole.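 How to read the values: 0–100, growth inhibition (40 = 60% inhibited); 0, no net growth; -100 to 0, cell death (-40 = 40% of starting cells died; -100 = all dead).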 Values without a mark were called inactive. Activity calls are given as the source filed them. Rule for the calls: active = growth percent below 10; inactive = the rest.

Each molecule was assayed on OVCAR-8 ovarian (assay: NCI-60 one-dose screen, 48 h (100 = growth as untreated, 0 = no growth, -100 = all killed)). Conditions: 10 µM unless noted.

| Structure (SMILES) | growth |
| --- | --- |
| COc1ccc(C2SCC(=O)N2NC(=O)c2ccc(NC(=O)c3ccccn3)cc2)cc1OC (centres undefined) | 98% |
| O=C(O)c1cn(C2CC2)c2cc(N3CCN(S(=O)(=O)c4ccc(Cl)c(Cl)c4)CC3)c(F)cc2c1=O | 5.48% (active) |
| COc1ccc(/C=C/C(=O)c2ccc(B(O)O)cc2)cc1O | 89.9% |
| O=C(Nc1ccc(OCc2nnc(-c3ccc(Cl)cc3)o2)c(F)c1)Nc1ccc(Cl)c(Cl)c1 | 60.2% |
| COc1cc(/C=C2\C=C(c3ccc(F)cc3)N(Cc3ccccc3)C2=O)cc(OC)c1OC | 48.8% |
| Cc1cc(C)c(NC(=O)c2sc3nc4c(cc3c2N)CN(Cc2ccccc2)CC4)c(C)c1 | 46.6% |
| COc1cccc(-c2nc3sccn3c2-c2ccnc(NCCCNS(=O)(=O)c3ccccc3)n2)c1 | 29.6% |
| COc1cc(NCCN=C(N)NC(N)=NC(C)C)c2ncccc2c1 | 87% |
| Cc1ccc(Nc2ncnc3c2sc2ncccc23)cc1 | 98.1% |
| COc1cccc(/C=C2\SC(N3CCN(c4ccccn4)CC3)=NC2=O)c1 | 100% |
| CCOC(=O)C1=C(CSC(=S)N(C2CCCCC2)C2CCCCC2)N(C)C(=O)NC1c1ccccc1 (centres undefined) | 49.2% |
| CC(C)C[C@H](NC(=O)[C@@H](Cc1ccccc1)n1ccc(Nc2ccccc2)cc1=O)B(O)O | 8.16% (active) |
| COc1cccc(-c2nc3sccn3c2-c2ccnc(NCCCNS(=O)(=O)c3ccc(F)cc3)n2)c1 | 17.3% |
| O=S(=O)(NCCCNc1nccc(-c2c(-c3ccccc3)nc3sccn23)n1)c1ccc(F)cc1 | 26.2% |
